Assay [1] can be described thus: NCI Yeast Anticancer Drug Screen. Data for the rad50 strain (AID 155).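 Note: 0% = growth of vehicle-only cultures of the same strain.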 Particulars: S. cerevisiae rad50 strain growth inhibition; at 50.0 µM; stronger effect = higher value. The method, boiled down: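 Genetically altered yeast (DNA repair pathway); compound treatment; growth inhibition vs vehicle ctrl.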
Assay [2] can be described thus: NCI Yeast Anticancer Drug Screen. Data for the mec2-1 strain (AID 157). Particulars: S. cerevisiae mec2-1 strain, at 50.0 µM, stronger effect = higher value. The method, boiled down:
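Strain: mec2-1 (DNA repair/cell cycle alteration). Compound exposure, then growth measured; inhibition expressed relative to vehicle.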

Assay [3] can be described thus: NCI Yeast Anticancer Drug Screen. Data for the sgs1 mgt1 strain (AID 161).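 Note: 0% = growth of cultures given vehicle only.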 The settings on record: S. cerevisiae sgs1 mgt1 strain, at 50.0 µM, stronger effect = higher value. In outline:
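Test agents were incubated with a DNA-repair-mutant yeast strain. Growth was then read and compared against vehicle-treated controls.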

Assay [4] in a line: NCI Yeast Anticancer Drug Screen. Data for the cln2 rad14 strain (AID 165).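 Note: 0% = growth equal to vehicle treated cultures.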 Particulars: S. cerevisiae cln2 rad14 strain, at 50.0 µM, stronger effect = higher value. The method, boiled down: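 Compounds are applied to the cln2 rad14 yeast strain, and growth is then compared with that of vehicle-treated cultures to give inhibition.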
Assay [5] in a line: NCI Yeast Anticancer Drug Screen. Data for the bub3 strain (AID 167). The settings on record: S. cerevisiae bub3 mutant strain, at 50.0 µM, stronger effect = higher value. In outline:
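Yeast carrying a defined mutation is treated with each compound, and growth is compared with that of vehicle-exposed cells to give inhibition.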

A short description of assay [6]: NCI Yeast Anticancer Drug Screen. Data for the mlh1 rad18 strain (AID 175). Particulars: S. cerevisiae mlh1 rad18 strain growth inhibition; at 50.0 µM; stronger effect = higher value. In outline:
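Read-out is yeast growth inhibition, calculated against vehicle-only controls. The compound was applied to a strain engineered with DNA damage repair alterations.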

Compounds without any hit were thinned out: in the full panel of roughly 79,000, 15% have a hit. Values without a mark were called inactive. Calls of active or inactive are those of the source. Cut-off read from the data, not from the text of the source: active = growth inhibition above about 70%; inactive = the rest.

As for `CCCN(CCC)S(=O)(=O)c1ccc(NC(=O)Oc2ccccc2OC)cc1`, the growth inhibition in assay [1] is 41.6%; in assay [2] it was 3.8%; in assay [3], 31.8%; in assay [4], 20.6%; in assay [5], -7.3%; in assay [6] it was 22.3%.

`COc1ccc(OC)c(NC(=O)Nc2cccc(C(C)=O)c2)c1`: the growth inhibition in assay [1] was -12.2%; in assay [2] it was 33.9%; in assay [3] it was 33%; in assay [4], -55.4%; in assay [5] it was 35.2%; in assay [6] it was 22.6%.

As for `CCN(CC)C(=O)/C(C)=C(\C)c1ccccc1`, the growth inhibition is -12.7% in assay [1]; 11.8% in assay [2]; -11.6% in assay [3]; 8.3% in assay [4]; 2.9% in assay [5]; -1.45% in assay [6].

As for `O=C1Sc2ccccc2C(=O)N2CCCC12` (stereo unspecified), the growth inhibition is -20.8% in assay [1]; -8.25% in assay [2]; -11.5% in assay [3]; 3.2% in assay [4]; 8.2% in assay [5]; -10.2% in assay [6].

Take `COc1ccc(C2C3=C(CCCC3=O)N(c3ccccc3)C3=C2C(=O)CCC3)cc1`: the growth inhibition is -67% in assay [1]; -18.4% in assay [2]; 3.3% in assay [3]; 19.9% in assay [4]; 7.4% in assay [5]; -27.5% in assay [6].

As for `CC12CC(=O)Nc3ccccc3N1C(c1ccccc1)=NO2` (stereo unspecified), the growth inhibition in assay [1] was -11.5%; in assay [2], -29.4%; in assay [3], -6.6%; in assay [4] it was 3%; in assay [5], -14.8%; in assay [6] it was -7.4%.

Consider `Clc1ccc(CSc2cnnc(SCc3ccc(Cl)cc3)c2SCc2ccc(Cl)cc2)cc1`, for which the growth inhibition in assay [1] is -11.4%; in assay [2] it was 15.2%; in assay [3] it was -10.9%; in assay [4] it was -60%; in assay [5] it was -3.75%; in assay [6], -30.4%.

On to `O=C(Cn1c(=O)oc2ccc(C(=O)c3ccc(F)cc3)cc21)c1ccc([N+](=O)[O-])cc1`, for which the growth inhibition in assay [1] is -13.8%; in assay [2], -36%; in assay [3] it was -15.6%; in assay [4], -24.6%; in assay [5], -21.6%; in assay [6] it was -14.8%.

On to `CN=NNc1ccccc1`, for which the growth inhibition is -1.4% in assay [1]; 6.75% in assay [2]; -6.45% in assay [3]; -29.2% in assay [4]; 14.8% in assay [5]; -6.4% in assay [6].

Consider `CCCCOP(=O)(OCCCC)/C(C#N)=C/c1ccco1`, for which the growth inhibition in assay [1] is -67.7%; in assay [2], -65.6%; in assay [3], -50.1%; in assay [4], -42.1%; in assay [5] it was -29.8%; in assay [6] it was -79.4%.

As for `N#CC(c1ccccc1)[N+](=O)[O-]` (stereo unspecified), the growth inhibition is 11.2% in assay [1]; -5.05% in assay [2]; -2.45% in assay [3]; 9.3% in assay [4]; -2.95% in assay [5]; 22.8% in assay [6].

On to `Nc1ccccc1N`, for which the growth inhibition was -7.9% in assay [1]; -13.3% in assay [2]; 14.4% in assay [3]; -4.5% in assay [4]; -29.9% in assay [5]; -0.35% in assay [6].

As to `BrCC1=CC(c2ccccc2)(c2ccccc2)c2ccccc21`, the growth inhibition in assay [1] is 96.2% (active); in assay [2], 97% (active); in assay [3], 97.3% (active); in assay [4] it was 94.3% (active); in assay [5], 96.2% (active); in assay [6], 96.1% (active).

As for `O=S1(=O)C=C(N2CCCCC2)c2ccccc21`, the growth inhibition in assay [1] was 2.65%; in assay [2], 2.05%; in assay [3], -4%; in assay [4], -13.3%; in assay [5], -52%; in assay [6] it was 11.8%.

As for `CC1C(C(=O)NCC(c2ccccc2)c2ccccc2)CC2CCCCN21` (stereo unspecified), the growth inhibition in assay [1] is -15.5%; in assay [2] it was -4.75%; in assay [3], 13.2%; in assay [4] it was -9.2%; in assay [5], 11.2%; in assay [6] it was 25.9%.

`CC1CC2C3(C1)CC(C(=O)OC3=O)C2(C)C` (stereo unspecified): the growth inhibition in assay [1] was -3.4%; in assay [2], -11.4%; in assay [3], -7.35%; in assay [4], -37.4%; in assay [5] it was -2.1%; in assay [6], 23.4%.

On to `CCCC1=NCCO1`, for which the growth inhibition in assay [1] was -10.9%; in assay [2] it was -26.6%; in assay [3] it was -6.65%; in assay [4], 0.45%; in assay [5], -6.95%; in assay [6], -13.7%.

On to `CP1(=O)CC(=O)CCCCC(=O)C1`, for which the growth inhibition is 2.25% in assay [1]; -1.6% in assay [2]; -1.2% in assay [3]; -25.8% in assay [4]; 42.7% in assay [5]; 19.6% in assay [6].

In the case of `C=C(C)C(=O)OCCn1c(=O)c2c(ncn2C)n(C)c1=O`, the growth inhibition is -7.25% in assay [1]; -18.8% in assay [2]; -12.8% in assay [3]; -3.1% in assay [4]; -14.5% in assay [5]; 5.55% in assay [6].

As for `COc1ccc(C2CC(C)(O)Oc3cc4c(cc32)OCO4)cc1` (stereo unspecified), the growth inhibition in assay [1] is 47.5%; in assay [2], 26.3%; in assay [3], 13.7%; in assay [4], 43.6%; in assay [5] it was 44.9%; in assay [6], 27.1%.

For `Cc1cc(C)c(/C=N/NC(=O)NN)c(C)c1`, the growth inhibition in assay [1] is -16.7%; in assay [2], -7.15%; in assay [3], -12.2%; in assay [4], -2.1%; in assay [5] it was 2.8%; in assay [6], -4.6%.
